An excerpt weighted towards active compounds, which were near 1.5% of everything screened.
dFosB act-1 = mouse delta FosB homodimer activation | P13346 | 340,000 compounds, 0.99% hits | activation, % at 25 µM | purified delta FosB, TAMRA-CDK5 oligo fluorescence polarization; percent of positive-control signal above neutral wells;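 active means mean activation above about 17%, with every replicate also reaching it, limit read from the data, passing the limit was not always enough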
Target sequence (P13346 whole entry, looked up): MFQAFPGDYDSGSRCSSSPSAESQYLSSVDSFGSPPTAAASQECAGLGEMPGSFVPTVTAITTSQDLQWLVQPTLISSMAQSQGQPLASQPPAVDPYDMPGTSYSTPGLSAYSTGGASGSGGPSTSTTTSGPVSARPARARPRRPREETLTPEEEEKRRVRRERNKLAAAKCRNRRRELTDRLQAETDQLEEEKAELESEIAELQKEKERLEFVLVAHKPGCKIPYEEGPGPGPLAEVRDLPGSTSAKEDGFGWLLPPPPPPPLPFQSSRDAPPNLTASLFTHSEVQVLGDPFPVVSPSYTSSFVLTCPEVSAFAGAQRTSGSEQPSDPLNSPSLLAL
RAD52 inh = inhibitors of human RAD52 DNA annealing; inhibition, % at 18.7 µM; P43351; recombinant RAD52 DNA annealing, FRET fluorescence; AID 651710; 360,000 compounds, 0.46% hits;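 active means every replicate showing at least 50% inhibition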
RAD54 inh = inhibitors of human RAD54 branch migration; Q92698; 360,000 compounds, 0.14% hits; inhibition, % at 10.4 µM; RAD54 Holliday junction branch migration, FAM/BHQ fluorescence; AID 602329;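 active means mean normalized replicate activity at least 40 and at least half of replicates scoring 40 or more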;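 further: 0% = median of neutral control wells and 100% = median of positive control wells; inhibitors cause a drop in the FAM fluorescence signal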
CFTR F508del cor = CFTR F508del correction in bronchial cells | AID 720511 | activity (quench increase), % at 7.58 µM | 350,000 compounds, 0.36% hits | CFBE cells, YFP halide quenching; stimulated with forskolin plus potentiator P3; % fluorescence drop versus neutral controls;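 active means mean added fluorescence quench of at least 8% versus neutral control, with both replicates also reaching 8%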;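 further: cells transiently co-express mutant CFTR-F508del with the halide-sensitive YFP; corrector assay measuring rescue of mutant channel to the surface after 24 h compound exposure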
N-glyco inh = blocks N-linked glycosylation in D54 reporter cells; reporter increase, % at 12.5 µM; 360,000 compounds, 0.23% hits; D54 ERlucT glycosylation luciferase reporter, 24 h; percent of 100 nM tunicamycin response; AID 588692;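 active means mean luciferase reporter signal, scaled so untreated is 0 and the glycosylation-blocking control 100, at or above a set limit in every replicate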;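 further: luciferase carries N-glycosylation sites so blocking glycosylation raises the light; 0% = median of neutral control wells and 100% = median of 100 nM tunicamycin wells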
PvdQ inh = P. aeruginosa PvdQ acylase inhibition; inhibition, % at 10 µM; 340,000 compounds, 0.063% hits; purified PvdQ acylase, fluorescence plate reader; in the data active means inhibition above about 30%, passing the limit was not always enough;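 further: 0% = vehicle neutral wells and 100% = reference inhibitor wells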
dFosB act-2 = activators of mouse delta FosB homodimer DNA binding. shares compounds with dFosB act-1. purified delta FosB, TAMRA-CDK5 oligo fluorescence polarization; normalised: neutral wells 0, positive control 100. activation, % at 24.9 µM. 2,400 tested, under 10 active;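 active means highest replicate activation at or above 34% and every replicate reaching that threshold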;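 further: higher polarization means more probe DNA bound by delta FosB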
Starred values were filed as active, the others as inactive; . = no result shown.

SMILES	dFosB act-1	RAD52 inh	RAD54 inh	CFTR F508del cor	N-glyco inh	PvdQ inh	dFosB act-2
Cc1ccc2occ(/C=N/NC(=O)c3ccc(O)cc3)c(=O)c2c1	52*	-9	1	0	-6	-10	2
Clc1ccc(Cn2cc(/C=N/n3cnnc3)c3ccccc32)c(Cl)c1	25*	.	.	.	1	5	3
CN(C)CC#Cc1ccc([C@H]2[C@@H](CO)N3CCCCN(C(=O)CN(C)C)C[C@@H]23)cc1	.	48	-15	-1	.	.	.
Cc1cc(N2CCN(c3nc(-c4ccc([N+](=O)[O-])cc4)cs3)CC2)c2ccccc2n1	26*	-17	.	2	1	-14	-2
CS(=O)(=O)Nc1ccc2c(c1)[C@H]1C[C@H](CC(=O)NCc3cccnc3)O[C@@H](CO)[C@H]1O2	.	3	-9	3	.	.	.
Fc1ccc(-c2noc(-c3ccc4c(c3)CCO4)n2)cc1	28*	9	-4	.	-16	4	3
CC(Nc1nc(-c2ccncc2)nc2ccccc12)c1ccccc1 (stereo unspecified)	-12	-31	0	-1	9	2	.
CC(=O)Nc1ccc(C(=O)Nc2cccc(-c3cnc4ccccc4n3)c2)cc1	24*	-3	.	-2	-2	-13	3
COc1ccccc1NC(=O)Nc1nc2ccc(S(N)(=O)=O)cc2s1	49*	-45	4	5	6	0	-6
Cc1cccc(-c2ccc(C3[C@@H]4CN(Cc5cccc(F)c5)C[C@H]3N4)cc2)c1 (stereo partly specified)	.	.	.	0	.	.	.
Cc1cc(-c2nc3ncccc3o2)ccc1NC(=S)NC(=O)c1ccco1	25*	-42	.	-3	0	-14	0
CN(C)CCN(C(=O)c1cccc2ccccc12)c1nc2cc3c(cc2s1)OCO3	41*	0	23	-3	-5	10	0
Cc1ccc(NC(=O)CC2S/C(=N/N=C/c3ccco3)NC2=O)cc1Cl (stereo unspecified)	33*	-7	.	1	-1	-8	-1
N#Cc1ccc(NC(=O)c2cc(-c3cccs3)on2)cc1	22*	-3	.	-1	-2	1	6
C/C=C/c1cnc2c(c1)C(=O)N([C@@H](C)CO)C[C@@H](C)[C@H](CN(C)S(=O)(=O)c1ccccc1)O2	.	-3	5	2	.	.	.
Nc1nonc1-c1nc2ccccc2n1CC(=O)Nc1ccccc1	33*	-13	3	4	4	-10	2
Cn1c(=O)c2c(SCC(=O)Nc3ccccc3F)nc(-c3ccccc3F)nc2n(C)c1=O	15	-4	-5	0	-7	2	.
Cc1cc(O)c(-c2n[nH]c3c2C(c2cccc(O)c2)N(Cc2cccnc2)C3=O)cc1Cl (stereo unspecified)	23*	.	2	.	1	16	2
COC(=O)c1sccc1NC(=O)COc1cccc(C)c1	-18	0	.	1	0	-7	.
Cc1ccc(NC(=O)Nc2nc3ccccc3s2)cc1NC(=O)Nc1nc2ccccc2s1	32*	-9	1	-2	-3	3	1
COc1ccc(NC(=O)c2oc3ccccc3c2NC(=O)c2ccco2)cc1	21*	-14	.	3	19	-5	-1
Cn1cc(Cl)c(C(=O)Nc2nc3ccc(Cl)cc3s2)n1	24*	.	-2	.	-3	-8	-2
O=C(Cc1ccc(Cl)cc1)NNC1CC(=O)N(c2ccc3ccccc3c2)C1=O (stereo unspecified)	32*	9	0	0	0	-9	3
Cc1ccc(S(=O)(=O)N(C)C[C@@H]2Oc3ccc(NS(C)(=O)=O)cc3CC(=O)N([C@@H](C)CO)C[C@@H]2C)cc1	.	0	11	-1	.	.	.
CC(C)C(N)c1csc(Nc2nncc3ccccc23)n1 (stereo unspecified)	.	13	30	3	-4	.	.
SMILES	dFosB act-1	RAD52 inh	RAD54 inh	CFTR F508del cor	N-glyco inh	PvdQ inh	dFosB act-2
O=C(NCC[C@@H]1CC[C@H](NS(=O)(=O)c2ccc(F)cc2)[C@@H](CO)O1)c1ccccc1F	.	-10	.	2	.	.	.
COC(=O)c1ccc(OCC(=O)Nc2ccsc2C(=O)OC)cc1	36*	6	2	-5	2	-13	2
CO[C@H]1CN(C)C(=O)c2ccc(NC(=O)CC(F)(F)F)cc2OC[C@H](C)NC[C@H]1C	.	-61	.	-1	.	.	.
Cc1ccccc1NC(=O)Cn1nnc2c(cnn2-c2ccc(F)cc2)c1=O	18*	-16	-2	-1	1	6	4
COC(=O)c1c(NC(=O)Cn2cc([N+](=O)[O-])cn2)sc2c1CCC2	27*	.	-2	.	1	-3	1
C[C@]12CC[C@H](O)CC1=C[C@H](O)C1C2CC[C@@]2(C)C1CC[C@@]2(O)C#Cc1ccc(CN)cc1 (stereo partly specified)	24*	-4	.	5	-1	-11	3
Cc1cc(C(C)(C)C)ccc1OCCCCN1CCCC1	4	.	.	.	-4	2	.
COc1ccc2c3c([nH]c2c1)[C@H](CO)N(C)CC31CN(C(=O)c2ccccn2)C1	.	.	.	1	.	.	.
CNC(=O)C1(c2ccccc2)CCCCC1	.	0	-7	-1	3	.	.
O=C(CSc1ccccc1)N1CCc2ccccc21	-3	.	1	.	-2	3	.
O=C(NCC1CC1)[C@H]1[C@H](CO)[C@H]2Cn3c(ccc(C4=CCCCC4)c3=O)[C@@H]1N2	.	-9	8	-1	.	.	.
COc1cc(/C=C/C(=O)OCC(=O)NCc2ccco2)ccc1OC(F)F	-10	-2	-5	-2	4	-9	.
Cc1ccc(NC(=O)C2CC(=O)n3c(nc4ccccc43)N2)cc1Cl (stereo unspecified)	31*	-10	-13	-1	1	-13	-16
CN1C(=O)c2cc(NC(=O)c3cnccn3)ccc2OC[C@H]2O[C@H](CC(=O)O)CC[C@H]21	.	-7	-10	-1	.	.	.
CC(=O)c1ccc(S(=O)(=O)Nc2cccc(-c3ccc4nncn4n3)c2)cc1	1	.	0	.	0	-6	.
COc1ccc(CN(C)C[C@@H]2Oc3ccc(NC(=O)CCN4CCOCC4)cc3CC(=O)N([C@@H](C)CO)C[C@@H]2C)cc1	.	9	21	0	.	.	.
COc1cc(-c2nc(-c3cccc(C)c3)no2)cc(OC)c1OC	-14	.	-10	.	4	-4	.
